High-throughput results as filed in PubChem BioAssay.
Sampled rows, rich in hits. Any-hit rate of the full collection: about 2.8%.
Pol beta inh – blocks human DNA polymerase beta activity; P06746; Pol beta primer extension/strand displacement, fluorescence kinetic; Potency, µM (highest dose often 114 µM), for the others: at the top dose activity change, negative = inhibition, usual class: inhibitors; 340,000 tested, 1.3% active; AID 485314; note: potency is the fitted concentration of half-maximal effect; % is set by controls: 0 for no effect and ±100 for the full control effect
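Pol beta (10 nM) was preincubated with compound for 15 min at room temperature. The reaction was then started with 50 nM substrate and read immediately and after a further 10 min at room temperature.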
PI4K2A block – PI4K2A (human) kinase inhibition | 420,000 tested, 0.13% active | purified PI4K2A, ADP-Glo luminescence, 1 h; stronger effect = lower value | activity change, negative = inhibition, % at 76.9 µM; in the data active = activity change below about -50%; inconclusive = mostly about -30% to -49%;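 note: -100% = wells without enzyme as full effect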
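PI4K2A activity was measured by ADP-Glo luminescence: enzyme (4 ug/mL stock) and phosphatidylinositol (1.2 mM stock) in Tris pH 7.5/MgCl2/EGTA/Triton X-100 buffer were reacted with ATP (300 microM stock) for one hour at ambient temperature.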
Pol eta inh-1 – blocks human DNA polymerase eta activity; Q9Y253; recombinant Pol eta, fluorescent DNA replication assay; Potency, µM (series often up to 114 µM), without a hit: at the highest dose activity change, negative = inhibition, actives largely listed as inhibitors; 390,000 tested, 1.2% active; AID 588591; note: potency is the fitted concentration of half-maximal effect; % is set by controls: 0 for no effect and ±100 for the full control effect
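Fluorescent replication assay: 50 nM final substrate added after a 15 min room-temperature compound preincubation with 10 nM enzyme. Signal taken at 0 min and again at 10 min.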
PI5P4K alpha inh – inhibitors of human PI5P4K alpha | P48426 | PI5P4Kalpha enzyme, ADP-Glo luminescence, 60 min; stronger effect = lower value | max response, % | 330,000 tested, 1.2% active | AID 652105; active = max response of -50% or lower; inconclusive = between -30% and -50%; inactive = -30% or higher; note: value at the top dose of about 77 µM; % is set by controls: 0 for no effect and ±100 for the full control effect
Target sequence (P48426 whole entry, looked up): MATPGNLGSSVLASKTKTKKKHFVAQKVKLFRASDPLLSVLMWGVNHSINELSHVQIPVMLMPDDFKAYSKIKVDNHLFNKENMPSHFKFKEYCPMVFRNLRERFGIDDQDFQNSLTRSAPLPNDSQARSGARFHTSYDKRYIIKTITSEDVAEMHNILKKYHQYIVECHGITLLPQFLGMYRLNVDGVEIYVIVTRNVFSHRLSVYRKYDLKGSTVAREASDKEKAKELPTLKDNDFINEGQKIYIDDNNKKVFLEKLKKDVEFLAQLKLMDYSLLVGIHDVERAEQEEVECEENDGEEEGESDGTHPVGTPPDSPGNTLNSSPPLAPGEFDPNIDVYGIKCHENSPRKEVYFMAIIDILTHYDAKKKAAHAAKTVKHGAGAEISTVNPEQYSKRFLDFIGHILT
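PI5P4Kalpha ADP-Glo assay; 5 microM ATP final; 60 min RT reaction; HEPES pH 7.4/EGTA/CHAPS, 5% DMSO; controls lacking substrate or enzyme; luminescent end-point.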
Pol kappa inh-1 – DNA polymerase kappa (human) inhibition; AID 588579; Potency, µM (series often up to 107 µM), for the others: at the top dose activity, negative = inhibition, hits mostly inhibitors; Q9UBT6; purified Pol kappa, fluorescent DNA synthesis assay, 10 min; 400,000 tested, 0.53% active; note: potency is the fitted concentration of half-maximal effect; % is set by controls: 0 for no effect and ±100 for the full control effect
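10 nM Pol kappa was preincubated with compounds for 15 min at room temperature. Reaction started with 50 nM (final) substrate. Fluorescence read kinetically at 0 and 10 min.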
POLI inh – DNA polymerase iota (human) inhibition; Q9UNA4; Pol iota fluorescent replication assay, 10 min; Potency, µM (top dose mostly 115 µM), for inactives: at the highest dose activity, negative = inhibition, usual class: inhibitors; 390,000 tested, 1% active; AID 588590; note: potency is the fitted concentration of half-maximal effect
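Pol iota at 10 nM preincubated 15 min with compounds at room temperature; reaction started with fluorescent substrate, 50 nM final. Fluorescence read kinetically at 0 and 10 min; buffer-only wells as negative control.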
POLI cherry-pick – Inhibitors of human DNA polymerase iota, confirmation; Potency, µM, most hits filed as inhibitors; shares compounds with Pol kappa inh-1; 1,500 tested, 77% active; AID 720496; Pol iota primer extension, TAMRA/BHQ fluorescence; note: potency is the fitted concentration of half-maximal effect
GALK inh confirm – galactokinase (human) inhibition, confirmation; AID 2015; shares compounds with Pol eta inh-1; purified GALK, Kinase-Glo ATP depletion luminescence; Potency, µM (top dose mostly 115 µM), without a hit: top-dose activity, negative = inhibition, actives largely listed as inhibitors; 150 tested, 70% active
Redox cycling – counter-screen for GALK inhibitors: redox cycling H2O2 generation | Potency, µM (highest dose often 115 µM), for the others: at the top dose activity change, negative = H2O2 signal, actives largely listed as inhibitors | Phenol red-HRP H2O2 redox cycling, absorbance 600 nm | shares compounds with Pol eta inh-1 | 150 tested, 40% active | AID 2035
HEK293 viability – HEK-293 cytotoxicity, GALK inhibitor secondary; shares compounds with Pol eta inh-1; HEK-293 viability, ATP luminescence (CellTiter-Glo), 24/48 h; Potency, µM (top dose mostly 46.1 µM), without a hit: at the top dose activity change, negative = cytotoxicity, usual class: inhibitors; 170 tested, 10% active; AID 2547; note: potency is the fitted concentration of half-maximal effect; % is set by controls: 0 for no effect and ±100 for the full control effect
Pol kappa inh-2 – Pol kappa (human) inhibition, cherry-pick confirmation. shares compounds with Pol eta inh-1. purified Pol-kappa, fluorescent strand-displacement substrate. Potency, µM, hits mostly inhibitors. 920 tested, 76% active; note: potency is the fitted concentration of half-maximal effect
Pol eta inh-2 – Pol eta (human) inhibition, cherry-pick confirmation. shares compounds with Pol eta inh-1. Pol eta primer extension, TAMRA/BHQ fluorescence, 10 min. Potency, µM, actives largely listed as inhibitors. 2,600 tested, 64% active. AID 720502; note: potency is the fitted concentration of half-maximal effect
Numbers without * were called inactive; ? = inconclusive; / = not tested or not shown; ! = not confirmed by another sample; [ ] = another dose, or the depositor's remark. Unless noted, calls come from the whole dose curve; as a rule, active = well fitted curve in the direction sought with a large enough effect; inconclusive = small, poorly fitted or top-dose-only effect, or another doubt; inactive = no such curve, though single readings can be large; an effect the other way counts as inactive or inconclusive.

SMILES | Pol beta inh | PI4K2A block | Pol eta inh-1 | PI5P4K alpha inh | Pol kappa inh-1 | POLI inh | POLI cherry-pick | Pol eta inh-2 | others
O=C(Nc1ccc(S(=O)(=O)N2CCCCC2c2cccnc2)cc1)c1ccc(Br)cc1 (stereo not drawn) | -25% | -1 | -15% | / | -2%[60.1 µM] | 10% | / | /
CCN(c1cc(C)cc(C)c1)S(=O)(=O)c1nnc(NC(=O)c2ccco2)s1 | -4% | 0 | -3% | 1 | -10% | -5% | / | /
Cc1cccc(N2NC(=O)/C(=C/c3ccc(-c4ccc(Cl)c(C(=O)O)c4)o3)C2=O)c1 | 25µM* | 2 | 6.3µM* | ? | 35µM* | 3.5µM* | 34* | 17*
CN(C(=O)COC(=O)c1ccccc1OCC(=O)Nc1ccc(Br)cc1)c1ccccc1 | / | / | / | / | -12% | -30% | / | /
Cc1ccc(NC(=O)CN2C(=O)N/C(=C\c3cccn3-c3ccc(C(=O)NC#N)cc3)C2=O)cc1 | / | / | / | / | / | / | 38* | 43*
COc1ccc(Nc2cc(=O)n(C3CCCCC3)c(=O)[nH]2)c(OC)c1 | 5% | -4 | -11% | -6 | -11% | -1% | / | /
COC(=O)C1=C[C@@H](C(=O)OC)C2C3=C(C(=O)[C@@]2(C)NC(=O)c2ccccc2)[C@H](c2ccccc2)n2c(=O)n(-c4ccccc4)c(=O)n2[C@@H]3C1 (stereo partly drawn) | / | / | / | / | -10% | -7% | / | /
COc1ccc(-c2nnc(SCC(=O)NCc3ccco3)o2)cc1 | -18% | -4 | 0% | / | -4% | -2% | / | /
C=CCNC(=O)c1ccc(Cn2c(=S)[nH]c3cc4c(cc3c2=O)OCO4)cc1 | -14% | ? | ? | / | 79µM* | 20µM* | 67* | / | Pol kappa inh-2=47*
COc1ccc(Cc2nnc(SCC(=O)Nc3ncc(C)s3)o2)cc1 | -2% | -4 | 4% | / | -3% | 3% | / | /
O=C(Nc1cc(Cl)ccc1Cl)c1cc(S(=O)(=O)NCCc2ccccc2)ccc1F | 1% | -3 | -13% | / | 0%[60.1 µM] | 9% | / | /
COCc1cc(C)n(CC(=O)Nc2ccc(N3CCOCC3)c(Cl)c2)c(=O)c1C#N | -3% | 0 | -12% | -2 | -9% | 56% | / | /
CN1/C(=C\C=C2/SC(=S)NC2=O)C(C)(C)c2ccccc21 | 22µM* | -9 | 79µM* | -77* | 45µM* | 28µM* | 75* | 76* | Pol kappa inh-2=38*
NC1=NC(=O)/C(=C/c2ccc(-c3ccc(S(N)(=O)=O)cc3)o2)S1 | ? | -16 | 22µM* | -12 | 79µM* | 45µM* | 34* | 54* | Pol kappa inh-2=21*
CC1(C)CC(=O)C2=C(C1)NC(Nc1nc3ccccc3o1)=NC2c1ccccc1Cl (stereo not drawn) | / | / | / | / | 5% | 24% | / | / | HEK293 viability=-9%
C=CCn1c(COc2ccccc2-c2ccccc2)nnc1SCC(=O)NC(=O)NCc1ccco1 | -15% | -2 | -10% | / | -5% | ? | / | /
COc1cc(C2c3c([nH]c(=O)[nH]c3=O)Nc3ccc4ccccc4c32)cc(OC)c1OC (stereo not drawn) | 8% | -60* | 79µM* | -21 | 25µM* | 18µM* | 42* | 60*
CN1/C(=C\C=C2/C(=O)Oc3ccccc3C2=O)C(C)(C)c2ccccc21 | 45µM* | -1 | 89µM* | -4 | ? | -11% | 75* | 54* | Pol kappa inh-2=24*
O=C(O)c1cccc(-n2cccc2/C=C2\NC(=O)N(Cc3ccc(F)cc3)C2=O)c1 | 11µM* | -1 | 20µM* | ? | 79µM* | 22µM* | 67* | 30*
CCOc1ccccc1NC(=O)Cn1c(=O)n(CC(=O)NCc2ccccc2Cl)c(=O)c2sccc21 | 0% | -4 | / | / | 5% | -13% | / | /
O=C1C(SCCO)=C(SCCO)C(=O)c2ccccc21 | 5%[57.1 µM] | ? | 16µM* | -107* | ? | 1.1µM*! | 24* | 24* | GALK inh confirm=19µM*;Redox cycling=11µM*;HEK293 viability=?
COc1cccc(CNC(=O)C2CCN(C(=O)c3sccc3-n3cccc3)CC2)c1 | 49% | -1 | / | / | 4% | 5% | / | /
C=CCN(CC=C)S(=O)(=O)c1ccc(F)cc1 | 46% | 3 | -7% | / | -20% | 19% | / | /
COc1cc(C(c2c(C(=O)O)[nH]c3ccccc23)c2c(C(=O)O)[nH]c3ccccc23)ccc1OCc1ccccc1 | 45µM* | -4 | 50µM* | 3 | ? | -27% | ? | ?
C[C@H]1COc2cc(N3CCSCC3)ccc2S(=O)(=O)N1C | / | -3 | / | / | / | / | / | /
SMILES | Pol beta inh | PI4K2A block | Pol eta inh-1 | PI5P4K alpha inh | Pol kappa inh-1 | POLI inh | POLI cherry-pick | Pol eta inh-2 | others
CCc1ccc(CNC(=O)Cc2c(C(=O)O)c(C)cn2C)cc1 | 18% | 0 | -13% | / | -6%[60.1 µM] | 14% | / | /
O=c1nc2s/c(=C\c3ccco3)c(=O)n2nc1Cc1ccc(F)cc1 | 2.8µM* | ? | 7.1µM* | -56* | 20µM* | 10µM* | 38* | 30*
C=CCn1c(=O)[nH]c2cc(C(=O)N3CCN(c4ccc(C(C)=O)cc4)CC3)ccc2c1=O | 35µM* | -28 | ? | / | ? | ? | 47* | /
CC(C)Oc1cccc(C(=O)N/N=C/c2ccoc2)c1 | -2% | 3 | -8% | -3 | -9% | 2% | / | /
O=C(O)c1ccc(-n2cccc2/C=C2\SC(=O)N(Cc3ccc(Br)cc3)C2=O)cc1 | / | / | / | / | / | / | 75* | 76*
O=C1C2CC=C(Cl)CC2C(=O)N1CCCCCCN1C(=O)C2CC=C(Cl)CC2C1=O (stereo not drawn) | 20µM* | -6 | 20µM* | / | 79µM* | 18µM* | 60* | 30*
